Assay outcomes deposited in PubChem by The Scripps Research Institute Molecular Screening Center.
GPR151 activ: activators of human GPR151. AID 1508602. 1% of 650,000 active. activation, % at 11.2 µM. PathHunter beta-arrestin GPR151 cells, luminescence; in the data active means activation above about 4.9%
MITF primary: blocks human microphthalmia-associated transcription factor. AlphaScreen MITF homodimerization, bead proximity signal. inhibition, % at 2.6 µM. 0.91% of 650,000 active. AID 1259374; in the data active means inhibition above about 50%
FBW7 activator: human FBW7 E3 ligase activation, primary screen. Q969H0. AlphaScreen FBW7–phospho-cyclin E peptide binding, activator screen. normalized activity (activation), % at 26.1 µM. 0.13% of 650,000 active. AID 1259310; in the data active means normalized activity above about 1.9%;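 further: purified mutant Fbw7 with reduced substrate affinity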
Target sequence (Q969H0 whole entry, looked up): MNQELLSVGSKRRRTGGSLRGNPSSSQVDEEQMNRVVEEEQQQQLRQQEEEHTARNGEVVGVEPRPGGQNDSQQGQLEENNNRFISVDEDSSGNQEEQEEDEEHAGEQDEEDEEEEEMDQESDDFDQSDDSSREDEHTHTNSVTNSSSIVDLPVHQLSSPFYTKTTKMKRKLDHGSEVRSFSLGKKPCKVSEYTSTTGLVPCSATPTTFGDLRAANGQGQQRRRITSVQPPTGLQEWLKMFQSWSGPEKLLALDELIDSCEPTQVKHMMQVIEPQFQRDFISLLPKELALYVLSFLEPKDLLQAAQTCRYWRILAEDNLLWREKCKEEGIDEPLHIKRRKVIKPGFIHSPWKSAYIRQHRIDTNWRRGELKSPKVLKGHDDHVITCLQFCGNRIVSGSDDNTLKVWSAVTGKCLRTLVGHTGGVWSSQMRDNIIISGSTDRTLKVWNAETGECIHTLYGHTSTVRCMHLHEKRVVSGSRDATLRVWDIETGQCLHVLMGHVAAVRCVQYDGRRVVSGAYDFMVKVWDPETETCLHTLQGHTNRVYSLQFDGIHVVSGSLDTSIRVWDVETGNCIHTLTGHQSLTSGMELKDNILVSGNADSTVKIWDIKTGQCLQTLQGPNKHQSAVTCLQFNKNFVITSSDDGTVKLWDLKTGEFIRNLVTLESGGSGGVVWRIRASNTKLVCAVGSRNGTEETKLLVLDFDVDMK
TEAD-YAP inh: TEAD-YAP interaction inhibition. HEK-TIYL cells, TEAD-Gal4/YAP UAS-luciferase luminescence. inhibition, % at 9.12 µM. 1.4% of 640,000 active. AID 1259422; in the data active means inhibition above about 32%
Each line names hits and unclear results; the compound was inactive in the other large screens. Rows were chosen to be rich in hits. Some 3.5% of all compounds tested hit in one or more screens of this group.

COc1ccc(-c2c(Nc3ccc(C)c(F)c3)c(=O)c2=O)cc1	MITF primary 78.5
Nc1cccc(S(=O)(=O)NC2CCCCC2)c1	none
CC(=O)Nc1cccc(NC(=O)c2cc([N+](=O)[O-])ccc2Cl)c1	none
CC(C)NC1CCCc2c1[nH]c1ccc([N+](=O)[O-])cc21 (stereo not drawn)	TEAD-YAP inh 49
O=C(CN1CCC(c2ccncc2)CC1)Nc1nccs1	TEAD-YAP inh 34
Cc1cnc(Nc2cnccn2)nc1NCCc1ccc(O)cc1	TEAD-YAP inh 35.7
CNc1nc2cc([N+](=O)[O-])c([N+](=O)[O-])cc2nc1NC	TEAD-YAP inh 57
CN(Cc1ccccc1)C(=O)c1ccc2c(=O)n(CCc3ccccc3)c(SCC(=O)C(C)(C)C)nc2c1	none
O=C(Nc1ccc(N2CCCN(C(=O)C3CC3)CC2)cc1)c1ccc(-n2cccc2)cc1	TEAD-YAP inh 33
O=C(Nc1ccc(NC(=O)C2CC2)cn1)c1ccco1	TEAD-YAP inh 48
c1ccc(-n2cnc3c(NCc4nc5ccccc5[nH]4)nc(Nc4ccccn4)nc32)cc1	TEAD-YAP inh 53.4
CCN1CCN(CC(=O)N/N=C/c2ccc(Cl)cc2)CC1	none
COCCOC(=O)c1c(C)oc2ccc(OC(=O)c3sc4ccccc4c3Cl)cc12	none
Brc1ccc(CSc2nn3cnnc3s2)cc1	TEAD-YAP inh 53
C[n+]1ccccc1/C=C1\Sc2ccccc2N1CCCS(=O)(=O)O	FBW7 activator 2.5
O=C(Nc1cccc([N+](=O)[O-])c1)c1ccco1	none
C/C=C/COC(=O)c1[nH]c2c(c1C)C(=O)CC(c1ccco1)C2 (stereo not drawn)	TEAD-YAP inh 57
CCOC(=O)c1ccccc1NC(=O)C1CCN(c2ccc(-c3cccs3)nn2)CC1	none
c1ccc(-c2ccccn2)nc1	none
Clc1cccc(-c2cnc3ccc(NC4CCOCC4)nn23)c1	TEAD-YAP inh 34
COc1ccc2c(c1)sc1nc(-c3cc4ccccc4oc3=O)cn12	TEAD-YAP inh 84
CCCNC(=O)Cn1cnc2sc(C(=O)NCC(=O)OC)c(C)c2c1=O	none
CCCn1c(=O)c2c(nc3n(-c4ccccc4OC)c(C)c(C)n23)n(C)c1=O	none
COc1cccc(-c2cnc3ccc(NC4CCC(O)CC4)nn23)c1 (stereo not drawn)	TEAD-YAP inh 64
Cc1c(C(=O)NC(=S)Nc2cccc(C(=O)O)c2)cccc1[N+](=O)[O-]	none
O=[N+]([O-])c1ccc(O)c(/C=N/n2cncn2)c1	none
COc1ccc(-n2nc(C(=O)NCC(=O)NCCc3ccc(OC)c(OC)c3)c3ccccc3c2=O)cc1	none
Cc1nc2ccccn2c1-c1csc(Nc2ccc(N)cc2)n1	TEAD-YAP inh 53.8
COc1ccc2c(c1)CC(C(=O)Nc1ccc(-c3cn[nH]c3C)cc1OCCO)CO2 (stereo not drawn)	TEAD-YAP inh 55
O=c1c(-c2ccc(Cl)cc2)c(N2CCN(c3ccccc3F)CC2)c1=O	TEAD-YAP inh 42
COc1ccc(-c2nc(CCn3c(C)nc4ccccc43)no2)cc1	TEAD-YAP inh 38
COc1ccc(CCNc2nc(Nc3cnccn3)nc3c2ncn3C2CCCCC2)cc1	none
COc1cccc2sc(Nc3nnc(-c4ccccc4)o3)nc12	none
OCCC1CCCCN1c1ccnc2c(-c3cccc(C(F)(F)F)c3)cnn12 (stereo not drawn)	TEAD-YAP inh 55
Cc1ccc(OCC(=O)Nc2ccccc2F)c(Br)c1	TEAD-YAP inh 38
CCOc1ccc(/C=N/NC(=O)c2ccc(F)cc2)cc1	none
Cn1c(CCNCc2c(C(=O)N3CCCC3)nc3ccccn23)nc2ccccc21	none
NC(=O)c1ccccc1Nc1cc(Oc2ccc(N3CCNCC3)cc2)ncc1C(F)(F)F	none
CCOc1ccc(C(=O)Oc2ccc(-c3nc4ccc(C)cc4s3)cc2)cc1Br	TEAD-YAP inh 37
Cc1ccccc1C(=O)Nc1ccc2nc(NC(=O)c3ccccc3C)sc2c1	TEAD-YAP inh 54.9
Cc1ccc(-n2nc3c(c2NC(=O)c2ccc([N+](=O)[O-])cc2)CS(=O)(=O)C3)cc1	none
COCC(=O)NC(c1ccccc1)c1cc(Cl)c2cccnc2c1O (stereo not drawn)	none
CCC(=O)NC(c1ccccc1)c1ccc2cccnc2c1O (stereo not drawn)	TEAD-YAP inh 82
O=C(OCc1ccc([N+](=O)[O-])cc1)c1ccc2ccccc2c1O	none
Cc1cc2c(cc1C)CN(c1cccc(C(=O)O)c1)C2	TEAD-YAP inh 34
CCOc1cc(C#N)c(NC(=O)c2ccncc2)cc1OCC	none
Cc1ccc(C(C)(C)C)c(OCCn2ccnc2)c1	none
CCc1ccccc1Nc1nc(N)nc(CCl)n1	TEAD-YAP inh 45
Cc1cc(/C=C2/C(=N)N3C=CSC3=NC2=O)c(C)n1-c1ccccc1Cl	TEAD-YAP inh 92
CC(C)c1nnc(NC(=O)c2ccc([N+](=O)[O-])c(Cl)c2)s1	none
O=C(Nc1ccc(Cl)cn1)c1ccccc1I	none
CC(=O)Oc1ccc(C(=O)Nc2cccc(F)c2)cc1	none
CCCOC(=O)c1cccc(NC(=O)COc2ccc(Br)cc2)c1	none
O=S(=O)(c1cc(Br)ccc1Br)N1CCNCC1	none
O=C1CCCN1CCCNc1nc(Nc2cnccn2)nc2c1ncn2-c1ccccc1	TEAD-YAP inh 46
CCN(CC)C(=O)C1CCCN(c2nc(NCCCN3CCCC3=O)c3ncn(-c4ccccc4)c3n2)C1 (stereo not drawn)	TEAD-YAP inh 36
Oc1ccc(CCNc2nc(NCc3cccnc3)nc3c2ncn3-c2ccsc2)cc1	none
COc1cccc(CNC(=O)Nc2ccc(-c3cn[nH]c3)cc2SCCC(=O)N(C)C)c1	none
O=C(CN1CCN(CC(=O)Nc2ccc(OCc3ccccc3)cc2)CC1)Nc1ccc(F)cc1	none
COC(=O)CCCNc1ncnc2scc(-c3ccccc3)c12	TEAD-YAP inh 35
O=C(NCCc1ccccc1)c1ccc(OC2CCN(C(=O)c3ccoc3)CC2)cc1	TEAD-YAP inh 53
CC(C)C(Nc1nc(NC(Cc2ccc(O)cc2)C(=O)O)ccc1[N+](=O)[O-])C(=O)O (stereo not drawn)	none
Nc1nonc1C(=O)N/N=C/c1ccc(O)cc1O	MITF primary 94
O=C(Oc1ccc(/C=C/c2ccncc2)cc1)c1ccco1	TEAD-YAP inh 35
O=C(NCc1ccccc1)c1ccccc1C(F)(F)F	none
COc1ccc(Cc2cnc(NC(=O)c3sc4ccccc4c3Cl)s2)cc1	TEAD-YAP inh 48
O=C(NNC(=O)c1cccc([N+](=O)[O-])c1)Nc1ccc(Cl)c(Cl)c1	none
CN(C)c1ccc(/C=N/N2C(=O)c3cccc4cccc(c34)C2=O)cc1	none
COC(=O)c1cccc(NC(=O)COC(=O)c2ccc(N3C(=O)CCC3=O)cc2)c1	none
CC(C)N(CCNc1nc(Nc2cccnc2)nc2c1ncn2-c1ccsc1)C(C)C	TEAD-YAP inh 35
CCOC(=O)N1CCN(C(c2ccccn2)c2ccc3cccnc3c2O)CC1 (stereo not drawn)	MITF primary 91
COc1cc(C2C3=C(CC(C)(C)CC3=O)OC3=C2C(=O)CC(C)(C)C3)ccc1OCc1ccc(F)cc1	FBW7 activator 2.0
COC(=O)c1c(NC(=O)CSc2nnc(N)s2)sc(C)c1C	none
